# Data: PubChem BioAssay (NCATS)
# Results filed as inconclusive are left out. A call without a number means that no potency is given here. Calls of active or inactive are those of the source. Unless noted, the call rests on the fitted dose curve; in most records, active means well fitted curve in the direction sought with a large enough effect; inconclusive means small, poorly fitted or top-dose-only effect, or another doubt; inactive means no such curve, though single readings can be large; an effect the other way counts as inactive or inconclusive.
# Key:
# [1] = target: Calcium and integrin-binding protein 1 (Homo sapiens) (UniProt Q99828); experiment: Primary qHTS for Identification of Calcium Integrin Binding Protein 1 (CIB1) Competitor (AID 1508620);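 further: GST tagged CIB1 binding a fluorescein labelled alphaIIb integrin peptide tracer; top concentration of the series differs between compounds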
# Method in brief: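 CIB1-GST (1 uM final) and compound incubated 15 min at room temperature before adding FITC-alphaIIb peptide tracer (100 nM final). Competition for binding read by fluorescence polarization (ex 480, em 540) after another 15 min at room temperature.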
# [2] = Primary qHTS for inhibitors of nuclear receptor binding SET domain protein 2 (NSD2) in an isogenic RCH-ACV NSD2 p.E1099K mutant (9B) (AID 1645876); further: nearly all actives have a fitted effect of over 70% in size; further: potency means the concentration at half of the fitted maximal effect
# [3] = target: Glutathione peroxidase 1 (Homo sapiens) (UniProt P07203); experiment: Primary qHTS Assay for Inhibitors of Recombinant Selenoprotein Glutathione Peroxidase 1 (GPX1) (AID 1845191); further: nearly all actives have a fitted effect of over 65% in size
# Method in brief: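 10 nM GPX1 + cpd, 30 min RT; start w/ 1 mM GSH, 0.5 mM cumene hydroperoxide, 0.5 mM NADPH, 100 nM GR, 0.01% BSA; buffer 50 mM Tris-HCl pH 7.5, 2 mM EDTA, 150 mM NaCl; Fl 340/450, 0 & 15 min.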
# [4] = target: Lysosomal acid glucosylceramidase (Homo sapiens) (UniProt P04062); experiment: Glucocerebrosidase-p2 (AID 348; in the data active means potency below about 10 µM; further: potency means the concentration at half of the fitted maximal effect); conditions: purified GBA, blue fluorogenic substrate, 40 min
# Method in brief: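 Compounds titrated from 0.6 nM upwards against 0.2 nM enzyme in pH 5.9 citric acid/KH2PO4, taurocholate, tween-20; blue fluorogenic substrate 80 uM, 40 min room temperature, stopped and read Ex 365/Em 440 for AC50.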
# [5] = AP1 Signaling Pathway (AID 357; active means well fitted curve in either direction with a large enough effect, not every such curve was filed as active;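 further: ME-180 reporter cells stimulated with EGF at its EC50 level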); conditions: ME-180 AP-1-bla reporter, EGF-induced, beta-lactamase ratio, 5 h; at 7.69 µM (top of the series) unless noted
# Method in brief: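 Beta-lactamase reporter under AP-1 response element, ME-180 background. Stimulus: EC50 EGF. Compound exposure 5 h, 37 °C. Detection: CCF4, 2.5 h RT, 460/530 nm. Values: AC50 from titration.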
# [6] = target: Cytochrome P450 1A2 (Homo sapiens) (UniProt P05177); experiment: p450-cyp1a2 (AID 410; calls by dose curve; further: potency means the concentration at half of the fitted maximal effect)
# Method in brief: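 Inhibition was calculated relative to 57 uM furafylline (full inhibition). The reaction used human CYP1A2 at 20nM with Luciferin-ME at its Km, 100uM, driven by an NADPH-regenerating system for 60 min at room temperature.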
# [7] = NFAT Signaling Pathway (AID 444; active means well fitted curve in either direction with a large enough effect, not every such curve was filed as active;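 further: carbachol stimulus at about its EC50 of 1 µM final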); conditions: Jurkat NFAT-bla M1, carbachol, beta-lactamase ratio, 5 h; at 7.69 µM (top of the series) unless noted
# Method in brief: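 Read-out: CCF4 FRET ratio (460 nm/530 nm) after 1 h RT dye loading, used for %activity and AC50 from titration series. Cells: Jurkat NFAT-β-lactamase/M1 line, treated with compound plus 1 uM carbachol for 5 h, 37 °C.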
# [8] = Stat Signaling Pathway (AID 446; active means well fitted curve in either direction with a large enough effect, not every such curve was filed as active;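 further: ME-180 cervical cancer cells given 40 pM IL-6 alongside compound; SIE-controlled beta-lactamase reporter measured as 460/530 nm FRET emission ratio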); conditions: ME-180 (cervical carcinoma) SIE beta-lactamase reporter, IL-6 stimulated, 5 h; at 7.69 µM (top of the series) unless noted
# Method in brief: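 IL-6/STAT signaling read in ME-180 cells via an SIE beta-lactamase reporter. Stimulus was 40 pM IL-6 (its AC50) for 5 hrs, so both activation and inhibition register.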
# [9] = target: Glucocorticoid receptor (Homo sapiens) (UniProt P04150); experiment: GR-EFC Redistribution (AID 451; calls by dose curve; further: potency means the concentration at half of the fitted maximal effect); conditions: CHO-K1 GR-EFC translocation, beta-gal luminescence, 2 h
# Method in brief: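 Translocation of GR-ED fusion to nuclear EA restores b-gal, read by luminescence after 1 h room-temperature detection. Engineered CHO-K1 biosensor cells, 1,000/well, exposed 2 h at 37 C to titrations up to 46 uM final.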
# [10] = target: Mitogen-activated protein kinase 10 (Mus musculus) (UniProt Q61831); experiment: JNK3 AlphaScreen Assay (AID 530; active means well fitted curve in either direction with a large enough effect, not every such curve was filed as active;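 further: kinase came from lysate of stimulated human HepG2 cells; signal reports phosphorylation of biotinylated GST-cJun 1-79 at Ser73 with 10 µM ATP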)
# Method in brief: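 Room-temperature AlphaScreen kinase assay; pre-activated HepG2 lysate as JNK3 source, biotin-GST-cJun(1-79) substrate, 10 uM ATP, compound 15 min preincubation.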
# [11] = target: Cytochrome P450 3A4 (Homo sapiens) (UniProt P08684); experiment: qHTS Assay for Activators of Cytochrome P450 3A4 (AID 885); further: nearly all actives have a fitted effect of over 65% in size
# Method in brief: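 Quantitative HTS format: compounds preincubated with 20nM human CYP3A4 and Luciferin-PPXE substrate at KM, reaction started by NADPH regeneration, stopped after 60 min, luciferase luminescence read 20 min later.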
# [12] = target: Cytochrome P450 2D6 (Homo sapiens) (UniProt P10635); experiment: qHTS Assay for Inhibitors and Substrates of Cytochrome P450 2D6 (AID 891); further: potency means the concentration at half of the fitted maximal effect; nearly all actives have a fitted effect of over 60% in size
# Method in brief: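 Human CYP2D6 (5 nM) with 30 uM Luciferin-ME EGE (at Km) in 100 mM KPO4, compound preincubated 10 min, then NADPH regeneration system for 60 min at room temperature. Luciferin read by luminescence; normalized to 1.43 uM quinidine.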
# [13] = target: Dual specificity protein kinase CLK4 (Homo sapiens) (UniProt Q9HAZ1); experiment: qHTS Assay for Inhibitors of CDC-like Kinase 4 (Kinase-Glo Assay) (AID 1770); further: potency means the concentration at half of the fitted maximal effect; nearly all actives have a fitted effect of over 65% in size
# Method in brief: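 Inhibition was judged from remaining ATP, measured by Ultra-Glo luciferase bioluminescence after Clk4 (25 nM) had acted on RS peptide at 1 uM ATP for 4.5 hours, room temperature.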
# [14] = target: Dual specificity protein kinase CLK4 (Homo sapiens) (UniProt Q9HAZ1); experiment: qHTS Assay for Inhibitors of CDC-like Kinase 4 (ADP-Glo Assay) (AID 1771); further: potency means the concentration at half of the fitted maximal effect; nearly all actives have a fitted effect of over 70% in size
# Method in brief: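 Kinase reaction: Clk4 at 25 nM, RS repeat peptide substrate at 100 uM, ATP at 1 uM, 1 hr, room temperature. Product ADP detected as luciferase signal via ADP-Glo.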
# [15] = target: Dual specificity protein kinase CLK4 (Homo sapiens) (UniProt Q9HAZ1); experiment: qHTS Assay for Inhibitors of CDC-like Kinase 4 (ADP-FP Assay) (AID 1795); further: potency means the concentration at half of the fitted maximal effect; nearly all actives have a fitted effect of over 60% in size
# Method in brief: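 Inhibition of ADP formation by 6.25 nM Clk4 is measured using 1 uM ATP and 100 uM RS repeat peptide over one hour. Produced ADP displaces a fluorescent tracer from antibody, lowering polarization.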
# [16] = target: Ubiquitin carboxyl-terminal hydrolase 1 (Homo sapiens) (UniProt O94782); experiment: Inhibitors of USP1/UAF1: Pilot qHTS (AID 504865);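 further: rhodamine fluorescence freed from ubiquitin-rhodamine substrate followed over time; top concentration of the series differs between compounds; nearly all actives have a fitted effect of over 35% in size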
# Method in brief: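 Kinetic fluorescence assay: 1nM USP1/UAF1, 15 min compound preincubation, then 150nM Ub-Rho; 480/540 nm.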
# [17] = Primary qHTS for small molecule stabilizers of the endoplasmic reticulum resident proteome: Secreted ER Calcium Modulated Protein (SERCaMP) assay (AID 1508630)
# Method in brief: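 GLuc-SERCaMP-expressing SH-SY5Y cells, pretreated 16 h with compound, are challenged with thapsigargin to empty ER calcium stores; after 4 h, coelenterazine is added directly to the medium and luminescence is imaged.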
# [18] = Primary qHTS for inhibitors of nuclear receptor binding SET domain protein 2 (NSD2) in an RCH-ACV wild type WT cells (2C) (AID 1645877); further: potency means the concentration at half of the fitted maximal effect; nearly all actives have a fitted effect of over 70% in size
# [19] = target: Catechol O-methyltransferase (Homo sapiens) (UniProt P21964); experiment: Confirmatory Screen for Target Class Profiling of Small Molecule Inhibitors of Methyltransferases (AID 1745852; calls by dose curve; further: potency means the concentration at half of the fitted maximal effect); conditions: MTase-Glo luminescence, SAH detection, recombinant enzyme; measured here: COMT max response; stronger effect = lower value
# [20] = target: Guanidinoacetate N-methyltransferase (Homo sapiens) (UniProt Q14353); experiment: as above; conditions: MTase-Glo luminescence, SAH detection, recombinant enzyme; activity change, negative = inhibition: at 57.3 µM (top of the series)
# [21] = target: Nicotinamide N-methyltransferase (Homo sapiens) (UniProt P40261); experiment: as above; conditions: MTase-Glo luminescence, SAH detection, recombinant enzyme; measured here: NNMT max response; stronger effect = lower value
# [22] = target: Phenylethanolamine N-methyltransferase (Homo sapiens) (UniProt P11086); experiment: as above; conditions: MTase-Glo luminescence, SAH detection, recombinant enzyme; measured here: PNMT max response; stronger effect = lower value
# Sequence of Phenylethanolamine N-methyltransferase (Homo sapiens) (P11086 whole entry, looked up): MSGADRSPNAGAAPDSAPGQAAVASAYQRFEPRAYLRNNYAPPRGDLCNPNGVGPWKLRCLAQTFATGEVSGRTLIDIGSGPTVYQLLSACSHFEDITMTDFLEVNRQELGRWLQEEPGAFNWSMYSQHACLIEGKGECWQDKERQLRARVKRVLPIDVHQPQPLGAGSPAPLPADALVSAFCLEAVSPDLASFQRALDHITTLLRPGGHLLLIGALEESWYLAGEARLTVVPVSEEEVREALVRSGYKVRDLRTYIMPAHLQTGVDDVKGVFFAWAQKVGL
# Sequence of Calcium and integrin-binding protein 1 (Homo sapiens) (Q99828 whole entry, looked up): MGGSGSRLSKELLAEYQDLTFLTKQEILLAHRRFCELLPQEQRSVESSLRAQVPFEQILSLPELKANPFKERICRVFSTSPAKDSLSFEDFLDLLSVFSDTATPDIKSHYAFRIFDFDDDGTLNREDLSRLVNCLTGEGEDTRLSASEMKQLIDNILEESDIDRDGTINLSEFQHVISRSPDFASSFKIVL
# Sequence of Dual specificity protein kinase CLK4 (Homo sapiens) (Q9HAZ1 whole entry, looked up): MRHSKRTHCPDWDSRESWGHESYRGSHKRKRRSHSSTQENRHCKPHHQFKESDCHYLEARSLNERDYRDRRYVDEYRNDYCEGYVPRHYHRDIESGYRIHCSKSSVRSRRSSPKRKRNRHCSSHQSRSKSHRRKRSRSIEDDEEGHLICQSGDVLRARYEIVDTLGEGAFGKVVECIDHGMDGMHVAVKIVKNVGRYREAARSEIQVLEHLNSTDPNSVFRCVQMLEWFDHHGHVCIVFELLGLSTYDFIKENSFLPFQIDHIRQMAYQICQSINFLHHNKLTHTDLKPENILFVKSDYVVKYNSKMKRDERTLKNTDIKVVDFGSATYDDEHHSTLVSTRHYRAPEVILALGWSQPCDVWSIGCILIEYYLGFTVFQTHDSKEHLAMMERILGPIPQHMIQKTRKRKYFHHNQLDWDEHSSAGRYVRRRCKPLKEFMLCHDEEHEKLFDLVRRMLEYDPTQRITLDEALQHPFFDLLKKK
# Sequence of Glutathione peroxidase 1 (Homo sapiens) (P07203 whole entry, looked up): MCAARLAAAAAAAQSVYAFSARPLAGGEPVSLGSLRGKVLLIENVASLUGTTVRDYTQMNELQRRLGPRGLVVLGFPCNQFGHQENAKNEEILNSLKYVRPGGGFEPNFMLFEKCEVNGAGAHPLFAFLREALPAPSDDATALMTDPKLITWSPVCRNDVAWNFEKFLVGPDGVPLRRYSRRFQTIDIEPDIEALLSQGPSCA
# Sequence of Cytochrome P450 1A2 (Homo sapiens) (P05177 whole entry, looked up): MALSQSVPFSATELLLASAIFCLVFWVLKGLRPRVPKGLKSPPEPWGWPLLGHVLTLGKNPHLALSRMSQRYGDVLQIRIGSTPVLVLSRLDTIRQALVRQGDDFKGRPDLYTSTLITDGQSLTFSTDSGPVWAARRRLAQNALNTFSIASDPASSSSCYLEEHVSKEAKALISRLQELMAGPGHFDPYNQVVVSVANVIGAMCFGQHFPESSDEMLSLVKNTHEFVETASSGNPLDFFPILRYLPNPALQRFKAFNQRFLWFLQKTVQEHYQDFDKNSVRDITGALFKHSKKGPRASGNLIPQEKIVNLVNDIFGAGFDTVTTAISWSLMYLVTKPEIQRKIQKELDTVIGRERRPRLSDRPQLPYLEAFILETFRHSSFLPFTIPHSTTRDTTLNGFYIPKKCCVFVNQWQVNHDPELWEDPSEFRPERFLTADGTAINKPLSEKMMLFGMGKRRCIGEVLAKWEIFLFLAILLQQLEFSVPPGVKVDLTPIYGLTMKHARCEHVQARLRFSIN
# Sequence of Cytochrome P450 2D6 (Homo sapiens) (P10635 whole entry, looked up): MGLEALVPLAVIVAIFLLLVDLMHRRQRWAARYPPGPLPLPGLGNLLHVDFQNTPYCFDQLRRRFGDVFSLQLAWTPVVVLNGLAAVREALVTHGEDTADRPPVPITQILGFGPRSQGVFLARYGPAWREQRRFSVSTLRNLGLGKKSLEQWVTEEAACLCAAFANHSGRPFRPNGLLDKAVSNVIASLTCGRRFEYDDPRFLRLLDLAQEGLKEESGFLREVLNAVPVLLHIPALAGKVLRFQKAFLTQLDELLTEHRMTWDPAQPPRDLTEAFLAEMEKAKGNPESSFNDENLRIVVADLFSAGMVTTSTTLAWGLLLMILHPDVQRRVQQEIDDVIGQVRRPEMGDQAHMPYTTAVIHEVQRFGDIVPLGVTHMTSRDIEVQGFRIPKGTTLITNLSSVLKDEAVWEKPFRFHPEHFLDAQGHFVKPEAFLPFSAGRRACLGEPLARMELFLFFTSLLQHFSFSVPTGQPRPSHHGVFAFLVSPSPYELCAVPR
# Sequence of Catechol O-methyltransferase (Homo sapiens) (P21964 whole entry, looked up): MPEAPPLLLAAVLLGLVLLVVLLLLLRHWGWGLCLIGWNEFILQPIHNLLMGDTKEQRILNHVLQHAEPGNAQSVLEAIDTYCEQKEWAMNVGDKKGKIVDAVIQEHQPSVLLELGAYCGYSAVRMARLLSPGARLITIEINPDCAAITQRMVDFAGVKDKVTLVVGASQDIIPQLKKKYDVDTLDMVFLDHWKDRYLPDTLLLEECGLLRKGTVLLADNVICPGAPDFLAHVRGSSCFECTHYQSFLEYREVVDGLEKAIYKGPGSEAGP
# Sequence of Nicotinamide N-methyltransferase (Homo sapiens) (P40261 whole entry, looked up): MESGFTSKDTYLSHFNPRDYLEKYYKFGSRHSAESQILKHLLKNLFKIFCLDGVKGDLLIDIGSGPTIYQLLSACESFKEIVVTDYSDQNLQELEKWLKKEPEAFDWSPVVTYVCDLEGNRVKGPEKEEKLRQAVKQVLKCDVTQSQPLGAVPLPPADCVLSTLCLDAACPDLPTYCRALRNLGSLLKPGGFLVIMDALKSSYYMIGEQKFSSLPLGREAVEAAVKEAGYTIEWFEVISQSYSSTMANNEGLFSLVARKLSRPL
# Sequence of Lysosomal acid glucosylceramidase (Homo sapiens) (P04062 whole entry, looked up): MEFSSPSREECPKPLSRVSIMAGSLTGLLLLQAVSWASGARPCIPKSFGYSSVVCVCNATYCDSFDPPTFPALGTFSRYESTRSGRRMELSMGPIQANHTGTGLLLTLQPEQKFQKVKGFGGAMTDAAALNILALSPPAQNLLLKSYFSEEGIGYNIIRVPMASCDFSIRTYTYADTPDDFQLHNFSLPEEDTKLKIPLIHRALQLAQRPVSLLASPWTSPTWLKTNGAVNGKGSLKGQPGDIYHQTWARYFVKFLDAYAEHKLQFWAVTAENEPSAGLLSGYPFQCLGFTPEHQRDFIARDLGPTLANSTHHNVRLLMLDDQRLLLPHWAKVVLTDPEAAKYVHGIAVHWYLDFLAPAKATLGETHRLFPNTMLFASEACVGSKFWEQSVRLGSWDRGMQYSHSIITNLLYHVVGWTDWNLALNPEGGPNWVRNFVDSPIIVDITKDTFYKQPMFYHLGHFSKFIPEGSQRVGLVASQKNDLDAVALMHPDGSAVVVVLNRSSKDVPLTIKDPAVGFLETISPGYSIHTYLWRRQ
# Sequence of Ubiquitin carboxyl-terminal hydrolase 1 (Homo sapiens) (O94782 whole entry, looked up): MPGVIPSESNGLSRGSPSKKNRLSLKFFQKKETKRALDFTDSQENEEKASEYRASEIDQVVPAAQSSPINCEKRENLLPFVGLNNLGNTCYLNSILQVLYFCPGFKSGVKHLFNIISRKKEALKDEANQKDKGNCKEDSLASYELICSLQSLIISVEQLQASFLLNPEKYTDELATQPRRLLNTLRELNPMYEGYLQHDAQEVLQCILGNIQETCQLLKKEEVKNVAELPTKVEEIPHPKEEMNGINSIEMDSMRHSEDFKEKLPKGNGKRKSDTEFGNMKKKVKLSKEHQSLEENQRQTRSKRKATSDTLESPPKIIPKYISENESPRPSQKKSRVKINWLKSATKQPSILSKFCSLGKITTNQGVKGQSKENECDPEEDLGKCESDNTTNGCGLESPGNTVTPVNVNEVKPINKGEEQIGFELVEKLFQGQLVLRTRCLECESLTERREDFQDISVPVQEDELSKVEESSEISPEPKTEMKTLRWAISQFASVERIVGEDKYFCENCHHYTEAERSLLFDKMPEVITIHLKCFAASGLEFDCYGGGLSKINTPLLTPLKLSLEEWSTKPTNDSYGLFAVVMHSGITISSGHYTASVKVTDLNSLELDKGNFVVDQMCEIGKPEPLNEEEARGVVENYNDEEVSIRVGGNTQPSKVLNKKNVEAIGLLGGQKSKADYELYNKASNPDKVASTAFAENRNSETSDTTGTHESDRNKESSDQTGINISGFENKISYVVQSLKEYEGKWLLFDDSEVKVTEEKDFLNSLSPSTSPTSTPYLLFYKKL
# Sequence of Glucocorticoid receptor (Homo sapiens) (P04150 whole entry, looked up, the tested form may be a part): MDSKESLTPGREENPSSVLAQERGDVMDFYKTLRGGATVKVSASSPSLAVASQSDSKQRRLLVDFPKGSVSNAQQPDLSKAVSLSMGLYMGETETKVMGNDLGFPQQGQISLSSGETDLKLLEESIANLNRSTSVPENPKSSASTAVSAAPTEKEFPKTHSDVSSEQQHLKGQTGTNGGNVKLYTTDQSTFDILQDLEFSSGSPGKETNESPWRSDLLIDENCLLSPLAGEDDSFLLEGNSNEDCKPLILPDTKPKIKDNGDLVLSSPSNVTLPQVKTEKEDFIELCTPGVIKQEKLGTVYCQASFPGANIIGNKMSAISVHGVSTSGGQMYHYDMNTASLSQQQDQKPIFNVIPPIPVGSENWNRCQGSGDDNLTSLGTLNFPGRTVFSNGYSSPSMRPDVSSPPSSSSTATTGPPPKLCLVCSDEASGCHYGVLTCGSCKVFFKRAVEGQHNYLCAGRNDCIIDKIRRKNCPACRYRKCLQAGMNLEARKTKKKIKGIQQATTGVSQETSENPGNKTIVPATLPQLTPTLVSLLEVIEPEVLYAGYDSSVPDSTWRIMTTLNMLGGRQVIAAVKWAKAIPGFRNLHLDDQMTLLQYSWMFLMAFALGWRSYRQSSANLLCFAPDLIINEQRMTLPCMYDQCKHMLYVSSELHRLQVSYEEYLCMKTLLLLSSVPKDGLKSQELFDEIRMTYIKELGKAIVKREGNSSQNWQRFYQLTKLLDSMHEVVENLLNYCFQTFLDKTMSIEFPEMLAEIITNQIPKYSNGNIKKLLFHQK
structure (smiles),measurement,setting,value
Cn1nnnc1Sc1ncnc2scc(-c3cc4ccccc4o3)c12,Potency,[1],inactive
Cc1nc(C)c(-c2ccc3ncnc(NCc4ncc[nH]4)c3c2)s1,Potency,[1],inactive
CCc1cccc(CC)c1OCc1cc(C2Nc3ccccc3C(=O)N2Cc2ccco2)ccc1OC (stereo unspecified),Potency,[1],inactive
N#Cc1c(-c2cccc(Cl)c2)no[n+]1[O-],Potency,[1],inactive
Cn1c2cc(B(O)O)sc2c2cnn(Cc3c(F)cccc3Cl)c(=O)c21,Potency,[1],inactive
COc1ccc(C2c3c(ncn(CCN4CCOCC4)c3=N)Oc3ccc4ccccc4c32)cc1OC (stereo unspecified),Potency,[1],inactive
Cc1cc(NS(=O)(=O)c2ccc3c(c2)CCC(=O)N3)ccc1F,Potency,[1],inactive
CCOc1ccccc1-c1nnc2n1N=C(c1ccc(OC)c(OC)c1)CS2,Potency,[1],inactive
Cn1ccc2cc(-c3ccc4ncnc(NCc5cccc(F)c5)c4c3)ccc21,Potency,[1],inactive
Cc1cc(C)nc(NC(=S)N2CCN(c3cc(Cl)c(Cl)cc3Cl)CC2)c1,Potency,[1],inactive
COc1ccccc1-n1cnc2cc(C(=O)N3CCCCC3)ccc21,Potency,[1],inactive
O=C(Nc1ccc(-c2nc3ccccc3[nH]2)cc1)c1ccc(-c2ccccc2)cc1,Potency,[1],inactive
NC(=O)c1c(NC(=O)C2CCCO2)sc2c1CCCC2 (stereo unspecified),Potency,[1],inactive
Cc1cc2c(s1)c1c(C)nn(Cc3ccccc3F)c(=O)c1n2C,Potency,[1],inactive
CN1CCN(C(=O)c2cccc(-c3ccc(CNc4ccc(N5CCN(C(=O)OC(C)(C)C)CC5)cc4)o3)c2)CC1,Potency,[1],inactive
Cc1ccc(OCCn2c(CCNC(=O)c3cccc(Cl)c3)nc3ccccc32)cc1,Potency,[1],inactive
Oc1ccc(CNc2ccccn2)c2cccnc12,Potency,[1],inactive
O=C(c1ccccc1O)N(Cc1ccco1)Cc1ccco1,Potency,[1],inactive
COc1ccc(NC(=O)CN2C(=O)N/C(=C\c3cccn3-c3ccc(C(=O)NC#N)cc3)C2=O)cc1,Potency,[1],inactive
CCOC(=O)c1ccc2c(c1)c(C(C)=O)c(C)n2-c1ccc(OC)cc1,Potency,[1],inactive
O=C1CCCC2=C1C1(CCCC1)N=C(Nc1nc3cc(Cl)ccc3o1)N2,Potency,[1],inactive
COc1ccc(CNc2ccc(S(=O)(=O)Nc3nccs3)cc2)cc1O,Potency,[1],inactive
COc1ccc2ncnc(NCC3CCCO3)c2c1-c1ccc2c(c1)OCO2 (stereo unspecified),Potency,[1],inactive
CCc1nnc(-c2cnn(C)c2N)n1CCCn1ccnc1,Potency,[1],inactive
CC(=O)c1ccc(N2CCN(S(=O)(=O)c3ccc4c(c3)OCC(=O)N4)CC2)cc1,Potency,[1],inactive
Cc1ccc(NC(=O)CN2C(=O)N/C(=C\c3cccn3-c3ccc(C(=O)NS(C)(=O)=O)cc3)C2=O)cc1,Potency,[1],inactive
Cc1cc(-c2nnc3n2CCCCC3)c(C)n1-c1ccc(Cl)c(Cl)c1,Potency,[1],inactive
N#Cc1ccc(OC2=NS(=O)(=O)c3ccccc32)cc1,Potency,[1],inactive
C[C@H]1CN(S(=O)(=O)c2c(F)cccc2F)CCN1S(=O)(=O)c1ccc2c(c1)OCCO2,Potency,[1],inactive
Oc1ccc(CNc2cc(Br)ccn2)c2cccnc12,Potency,[1],inactive
COc1ccc(-c2nc3cccc(OC)c3c(=O)n2Cc2ccccc2)cc1COc1ccc(NC(C)=O)cc1,Potency,[1],inactive
CC(=O)c1ccc(NC(=O)c2cnn3c(C)cc(C)nc23)cc1,Potency,[1],inactive
Cc1cccc(S(=O)(=O)NC2CCN(C#N)C2)c1 (stereo unspecified),Potency,[1],inactive
CC1=C(C(=O)NCc2ccccc2)C(c2ccccc2Br)N=C(Nc2nc3ccccc3o2)N1 (stereo unspecified),Potency,[1],inactive
NC(=O)C1CCN(c2nc(-c3ccc(F)cc3)cs2)CC1,Potency,[1],inactive
O=C1c2ccccc2C(=O)N1c1cc(=O)c2ccccc2[nH]1,Potency,[1],inactive
N#Cc1nc(NCC(F)F)c2ncn(-c3cc(F)cc(F)c3)c2n1,Potency,[1],inactive
CC(C)Oc1ccc(C(=O)Nc2ccc(-c3nc4ccccc4[nH]3)cc2)cc1,Potency,[1],inactive
Cc1cc(C)nc(NC(=C(C#N)C#N)N2CCN(c3cccc(C(F)(F)F)c3)CC2)c1,Potency,[1],inactive
O=C1CCc2cc(S(=O)(=O)Nc3cccc(Cl)c3)ccc2N1,Potency,[1],inactive
same,Potency,[2],inactive
same,Potency,[3],inactive
Cc1ccnc(NC(=S)N2CCN(c3ccccc3C(F)(F)F)CC2)c1,Potency,[1],inactive
Clc1ccccc1-c1ccc2ncnc(NCc3cccnc3)c2c1,Potency,[4],> 11.4 µM (inactive)
same,"activity change, negative = inhibition",[5],2.12% (inactive)
same,Potency,[6],0.158 µM (active)
same,"activity change, negative = inhibition",[7],13.8% (inactive)
same,"activity, negative = inhibition",[8],-5.2% (inactive)
same,Potency,[9],> 46 µM (inactive)
same,outcome,[10],inactive
same,Potency,[11],inactive
same,Potency,[12],6.31 µM (active)
same,Potency,[13],10 µM (active)
same,Potency,[14],11.2 µM (active)
same,Potency,[15],10 µM (active)
same,Potency,[16],inactive
same,Potency,[1],inactive
same,Potency,[17],inactive
CN(Cc1cccs1)c1ncnc2ccc(-c3ccc4c(c3)OCO4)cc12,Potency,[1],inactive
same,Potency,[2],20.6 µM (active)
same,Potency,[18],20.6 µM (active)
same,activity,[19],-85.9%
same,Potency,[20],12.1 µM (active)
same,activity,[21],-70.6%
same,activity,[22],-84.2%
same,Potency,[3],inactive
